Screens from PubChem.
Hits are enriched below; roughly 4.2% of the tested compounds scored in any of these assays.
GDH-TPI inh: GDH-TPI coupling enzyme inhibitors, primary screen, artefact control for M. tuberculosis FBA inhibitor project, biochemical, absorbance, full deck | GDH-TPI coupled enzyme counterscreen, NADH absorbance | inhibition, % at 4.8 µM | 360,000 tested, 1.2% active | AID 588335, 2011;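 also: 0% = DMSO wells and 100% = wells lacking the enzyme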
RecA splice inh: Mtb RecA intein splicing inhibitors, primary screen, biochemical, fluorescence, HTS; 290,000 tested, 0.75% active; cell-free RecA intein splicing; inhibition, % (no concentration beside the values); in the data active = inhibition above about 30%;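 also: 0% = vehicle wells and 100% = reference inhibitor control wells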
Mtb FBA inh: Mtb FBA enzyme inhibitors, primary screen, biochemical, fluorescence, strain H37Rv | 360,000 tested, 2.3% active | Fructose-bisphosphate aldolase (Mycobacterium tuberculosis (strain ATCC 25618 / H37Rv)), … | inhibition, % at 1 µM | AID 588726, 2011 | purified M. tuberculosis FBA, fluorescence read-out; in the data active = inhibition above about 27%;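 also: 0% = vehicle and 100% = reference inhibitor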
Target sequence (P9WQA3 whole entry, looked up): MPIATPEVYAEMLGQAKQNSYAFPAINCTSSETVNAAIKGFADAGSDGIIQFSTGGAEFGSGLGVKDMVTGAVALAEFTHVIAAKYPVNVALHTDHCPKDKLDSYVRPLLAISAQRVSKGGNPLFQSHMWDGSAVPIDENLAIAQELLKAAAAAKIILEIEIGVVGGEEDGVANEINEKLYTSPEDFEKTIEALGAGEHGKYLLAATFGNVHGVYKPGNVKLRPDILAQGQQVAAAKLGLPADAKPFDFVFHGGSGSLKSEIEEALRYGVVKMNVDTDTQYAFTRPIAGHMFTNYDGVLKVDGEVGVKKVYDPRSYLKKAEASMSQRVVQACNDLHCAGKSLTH
CCHFV vOTU inh: CCHFV vOTU protease inhibitors, primary screen, biochemical, Pep-AMC substrate, fluorescence. Crimean-Congo hemorrhagic fever virus L polyprotein viral ovarian tumor (vOTU) protease …. AID 651958, 2012. inhibition, % at 11.5 µM. 370,000 tested, 0.55% active; also: 0% = vehicle wells with enzyme and 100% = no enzyme wells
* marks the source's active call; other numbers are inactive results; · = not tested or not shown; + = active, no number. Rule as the data show it, unless noted: active = inhibition above about 30%; inactive = the rest.

SMILES	GDH-TPI inh	RecA splice inh	Mtb FBA inh	CCHFV vOTU inh
Cc1ccc(S(=O)(=O)N2CC3C(=O)C[C@@H](c4ccccc4)N(S(=O)(=O)c4ccc(CCCOCCOCCNC(=O)OC(C)(C)C)cc4)C3CC2c2ccccc2)cc1 (some centres undefined)	·	·	·	14
O=C(/C=C/c1ccccc1)Nc1nc(-c2ccncc2)cs1	38*	·	0	3
CCn1c2ccccc2c2cc(/C=N/NC(=O)c3ccc(O)cc3)ccc21	36*	-1	15	-3
Cc1cc(OC(C)C(=O)NC2CCN(Cc3ccccc3)CC2)c2c(C)cc(=O)oc2c1 (centres undefined)	1	-2	10	·
CCC(C)(C)NC(=O)C(c1ccc(OC)cc1)N(C(=O)CCC(=O)Nc1cc(C)on1)c1cccc(F)c1 (centres undefined)	1	-1	117*	0
COc1ccc(C(NC(=O)C2CCN(CCOc3ccc(Cl)cc3Cl)CC2)c2ccccn2)cc1 (centres undefined)	3	·	1	5
Cc1ccc(NC(=O)CC2=NC(=O)C(CC(=O)Nc3ccccc3F)S2)cc1 (centres undefined)	32*	-4	-3	3
Cc1ccccc1N(CC(=O)NC1CCCC1)C(=O)C1(C)CC(=O)N=C2C=CC(Cl)=CN21 (centres undefined)	8	-3	155*	-206
CCCCCC(=O)C(=O)c1ccc(O)cc1O	46*	0	10	22
O=C(COC(=O)/C=C/c1ccccc1[N+](=O)[O-])Nc1ccc2[nH]c(=O)[nH]c2c1	19	·	-2	-4
O=C(c1ccc2c(=O)n(-c3ccccc3)c(=O)[nH]c2c1)N1CCN(c2ccc(F)cc2)CC1	3	0	0	0
COc1ccccc1CCc1nnc(CCC(=O)N(C)Cc2cccc3ncccc23)o1	-2	2	159*	-13
CC(C)[C@H](NC(=O)CC1CCCC1)C(=O)N1CCC[C@H]1C(=O)NCCc1ccccc1Cl	·	·	·	1
CCCN(CCC)C1=CC(=[N+]2CCCC2)CC(C)(C)C1	46*	2	-3	22
C/C(=N\Nc1ccc(Cl)c(C(=O)O)c1)c1cccc2ccccc12	16	2	-1	8
Cc1cc(-c2ccc(C(=O)O)s2)cnc1N	17	-8	+	-285
COc1cc2c3nnc(-c4ccc(F)cc4)c-3cn(Cc3cccc(F)c3)c2cc1OC	12	-55	46*	·
O=C(O)c1cc(-c2ccc(Cl)s2)nc2ccccc12	8	-8	159*	-161
COc1ccc(/C=C(/C#N)C(=O)Nc2ccc(C)cc2C)cc1C(=O)O	54*	0	-1	5
CCOc1ccc(C(=O)Nc2cccc(-c3cc4ccccc4oc3=O)c2)cc1[N+](=O)[O-]	32*	4	2	16
c1ccc(OCCCc2nc(-c3cccnc3)no2)cc1	8	1	1	-3
Cc1cc(NS(=O)(=O)Cc2ccccc2)no1	8	0	4	7
COc1ccccc1N1CCc2c(C)nc3c(OC)cccc3c21	46*	-5	7	·
NC(=S)c1csc(CCNC(=O)c2ccccc2)n1	12	·	0	8
Cc1c(C(=O)O)cccc1-n1c(C)cc(/C=N/NC(=O)c2cc3ccccc3o2)c1C	39*	-3	0	3
SMILES	GDH-TPI inh	RecA splice inh	Mtb FBA inh	CCHFV vOTU inh
Cc1ccc(/C=N/Nc2ncnc3nc[nH]c23)cc1	64*	-4	-5	10
COCCn1c(=N)c(C(=O)NCCc2ccc(OC)cc2)cc2c(=O)n3cccc(C)c3nc21	8	-2	5	1
CCCCNC(=S)N/N=C/c1cccc(OCC)c1O	33*	1	1	0
Cc1csc(NC(=O)c2sc3nc(-c4cccs4)ccc3c2N)n1	·	-214	·	·
O=C(N/N=C/c1c(O)n(C2CCCCC2)c(=S)[nH]c1=O)c1ccccc1O	15	37*	7	20
O=C(CSc1nc2[nH]c(=O)cc(O)c2s1)Nc1ccc(Br)cc1	32*	·	6	13
CN(C)Cc1cc(CN(C)C)c(O)c(CCc2ccccc2)n1	-4	-1	1	7
CCOC(=O)N1CCN(C(=O)c2ccc3c(c2)N=C(C)c2cc(Cl)ccc2S3)CC1	7	3	-1	16
COC(=O)c1cn(C)c2ccc(S(=O)(=O)N3CCCCC3)cc2c1=O	40*	0	5	2
COc1cc(/C=C2\NC(=S)NC2=O)ccc1OCc1cccc(C(=O)O)c1	32*	1	2	4
COC(=O)[C@]12C[C@H](CC(=O)N3CCOCC3)C(=O)N(Cc3ccco3)C1=C[C@H](C(C)C)O[C@@H]2C1CC1	·	·	·	2
CCNC(=S)N=Nc1c(O)[nH]c2ccc([N+](=O)[O-])cc12	30	45*	-5	-6
O=C1C=C(c2ccoc2)N2CCC[C@H]2C1	39*	·	1	10
COc1cc(/C=C2\NC(=O)NC2=O)cc(Br)c1OC	32*	-1	-2	10
CC[C@H](C)[C@H](NC(=O)CNC(=O)COc1cc2c(c3oc(=O)cc(C)c13)CCC(C)(C)O2)C(=O)O	-2	0	+	-240
COc1ccc(CNC(=O)c2ccc(Cl)c(S(=O)(=O)N3CCOCC3)c2)cc1OC	10	·	-2	·
COc1ccc(Nc2cc3n(c(=O)n2)CCc2cc(OC)c(OC)cc2-3)cc1	24	-4	22	3
O=S(=O)(NCc1ccc(Cl)cc1)c1ccc(Br)cc1C1CC[C@@H](O)C1 (some centres undefined)	·	·	·	17
O=[N+]([O-])c1ccc(-c2cn3ccccc3n2)cc1	18	5	-1	-3
CN(C)S(=O)(=O)c1cccc(-c2cn3cccnc3n2)c1	6	-7	173*	-210
CN(C)CC(C)(C)CN=Cc1c(O)[nH]c2ccccc12	35*	1	1	9
Cn1c(=O)c2[nH]c(NN=Cc3cccc(Br)c3)nc2n(C)c1=O	37*	·	-3	2
COc1ccc(C(=O)N(c2ccc(OC)cc2)S(=O)(=O)c2cccs2)cc1	4	2	2	-11
COc1ccc2c(c1)[C@@]1(OCCC=C[C@H]1C)C(=O)N2Cc1ccc(F)cc1	·	·	·	15
COc1ccc(-c2cc(=Nc3cccc(C(=O)O)c3)c3cc(C)ccc3o2)cc1	22	10	+	-136
SMILES	GDH-TPI inh	RecA splice inh	Mtb FBA inh	CCHFV vOTU inh
CC(C)n1cc(CN2CCC(n3nccc3NC(=O)C3CCCC3)CC2)cn1	-2	-5	0	11
Cc1ccc(S(=O)(=O)Oc2ccccc2/C=N/O)cc1	-8	0	-4	-2
CCC(c1nnnn1Cc1ccc(F)cc1)N(CCCO)Cc1cc2cc3c(cc2[nH]c1=O)OCO3 (centres undefined)	35*	-2	13	-8
Nc1cc2c(cc1Br)-c1c(C(=O)O)cccc1C2O (centres undefined)	16	·	11	-11
O=C1OCCN1C(=O)[C@H]1[C@H](c2ccccc2)C(c2cccc(Cl)c2)=NN1c1ccc(Br)cc1	8	·	54*	-80
Cc1noc(/C=C/N(C)C)c1S(=O)(=O)N1CCN(c2ccccc2)CC1	20	-2	4	8
